Among all 2,200 compounds or so, about 15 (0.7%) were called active. The sample as a whole holds a higher share of actives than the screen did. Unmarked numbers belong to inactive results.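 The calls were made as follows: active = fitted half-maximal concentration for loss of luminescence signal no more than a set limit of log units above the top tested concentration; inconclusive = flat fit with 30 to 70% signal loss, or invalid fit; inactive = half-maximal concentration above that set limit.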
Assay: inhibitors of ADP-Glo detection reagents, dose response, artefact control for GSK3beta inhibitor project, biochemical, luminescence, cell-free, homogeneous (AID 434947);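 also: kinase-free counter screen of ADP-Glo detection reagents for GSK3beta hits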
Conditions: 5 uM ADP

Structure (SMILES)	EC50
Cc1cc(C)c(C)c(S(=O)(=O)Nc2ccccc2C(=O)NCCCn2ccnc2)c1C	> 30 µM
Cc1ccc(C(=O)O/N=C(\N)c2ccccn2)c(Cl)c1	26.6 µM (active)
O=C(N/N=C/c1ccc(-c2ccc(Cl)c(C(=O)O)c2)o1)c1cc2c(ccc3ccccc32)o1	> 30 µM
COc1ccc(-c2cc(C(=O)N3CCN(C(=O)c4ccco4)CC3)[nH]n2)cc1	> 30 µM
NS(=O)(=O)c1cc(C(=O)N=Nc2c(O)[nH]c3ccccc23)ccc1Cl	> 30 µM
CN1CCN(C(=O)Cn2ncc3c([nH]c4ccccc43)c2=O)CC1	> 11 µM
Cc1ccc(Sc2ccc(/C=N/O)cc2[N+](=O)[O-])cc1	> 30 µM
CN1CCN(c2ccccc2NC(=O)c2ccc(Br)o2)CC1	> 30 µM
CC1(C)CC2CC(C)(CN2S(=O)(=O)c2ccc(C(=O)Nc3ccc(Cl)c(S(=O)(=O)N4CCOCC4)c3)cc2)C1 (stereo not drawn)	> 30 µM
COc1ccc(C(=O)O/N=C(\N)c2ccccn2)cc1	15.5 µM (active)
CN(Cc1c(C(=O)N/N=C/c2cccc(F)c2)nnn1-c1nonc1N)c1ccccc1	> 30 µM
Cc1ccc(C(=O)O/N=C(\N)c2ccccn2)c(C)c1	17.6 µM (active)
COc1cccc(Nc2nc(-c3ccccc3)nc3ccccc23)c1	> 30 µM
Cc1cc(NC(=O)CSc2nnc(C3CC3)n2Cc2ccccc2)no1	> 30 µM
COC(=O)C1=C(C)N(Cc2ccccc2)C(=NCc2ccc(OC)cc2)N[C@H]1c1cccc(F)c1	> 30 µM
CSc1nc2c(c(=O)[nH]1)C(c1ccccc1)C1=C(CC(C)(C)CC1=O)N2 (stereo not drawn)	> 30 µM
O=C1CC(c2ccc(O)c(O)c2)Oc2cc(O)cc(O)c21 (stereo not drawn)	> 30 µM
CSc1nc(N)c2c3c(sc2n1)CN(C)CC3	> 30 µM
CN(CCO)c1cc(N2CCC3(CC2)OCCO3)c2nonc2c1[N+](=O)[O-]	> 30 µM
COc1ccc2nc(C)cc(N3CCOCC3)c2c1	> 30 µM
COc1cccc(/C=N/Nc2cc(Cl)nc(C)n2)c1O	> 30 µM
CC(C(=O)NCc1ccco1)n1cc([N+](=O)[O-])cn1 (stereo not drawn)	> 30 µM
COc1ccc(C(=O)O/N=C(/C)c2cccs2)cc1	16.2 µM (active)
CC(C)(C)C(=O)COC(=O)c1ccc(O)cc1	> 30 µM

Structure (SMILES)	EC50
Cc1[nH]nc2c1C(c1ccc(N(C)C)cc1)C1=C(CC(C)(C)CC1=O)N2 (stereo not drawn)	> 30 µM
CC(=O)C(Sc1ccc2nnc(-c3ccc(F)cc3)n2n1)C(C)=O	> 30 µM
CC1=NN(C(=O)CCc2ccc3c(c2)OCO3)C(O)(C(F)(F)F)C1 (stereo not drawn)	> 30 µM
Cc1nn(-c2ccccc2)c2c1cc1c(=O)n(C)c(=O)nc-1n2-c1ccccc1F	> 30 µM
CCc1ccc(/C=N/NC(=O)c2nnn(-c3nonc3N)c2CN2CCc3ccccc32)cc1	> 30 µM
CC(C)CCSc1nnc(N)s1	> 30 µM
CCc1nnc(NC(=O)c2cc(-c3ccccc3)nn2-c2ccccc2)s1	> 30 µM
COc1cccc(C(=O)Nc2nc3ccccc3s2)c1	> 30 µM
CCOc1cc(C2c3c(n[nH]c3C)C(=O)N2c2ccc(Br)cc2)ccc1O (stereo not drawn)	> 30 µM
Nc1nc(NCCO)nc(NCC2CCCO2)c1[N+](=O)[O-] (stereo not drawn)	> 30 µM
COc1ccc(Nc2ccccc2C(=O)O)cc1	> 30 µM
CCOC(=O)c1nnn(CC(=O)Nc2cccc(OC)c2)c1C(=O)OCC	> 30 µM
Cc1ccc(C(=O)N/N=C2\CCCc3ccccc32)c(C)c1	> 30 µM
CN(C)c1ccc(C(=O)NN2C(=O)c3ccccc3C2=O)cc1	> 30 µM
COc1ccc(-c2nn(-c3ccccc3)cc2C(=O)O)cc1	> 30 µM
N#Cc1ccc(CSc2nnc(-c3ccncc3)o2)cc1	> 30 µM
COc1ccc2nc(Cl)cc(Cl)c2c1	> 30 µM
N#CCCn1cc(/C=N/O)c(-c2cccc([N+](=O)[O-])c2)n1	> 30 µM
Cn1c(=O)c2[nH]c(CCCC(=O)O)nc2n(Cc2ccccc2)c1=S	> 30 µM
O=C1Nc2cc(C(=O)NCCCN3CCOCC3)ccc2S/C1=C/c1ccccc1F	> 30 µM
COc1ccc(C(=O)c2sc(Nc3ccccc3)nc2C)cc1	> 30 µM
CN(C)CCCNc1ccc(-c2cc(Nc3cccc(Cl)c3)ncn2)cn1	> 30 µM
COc1cccc2c1cc1c(=O)n(CC(=O)NCCCc3ccccc3)nc(C)n12	> 30 µM
N/C(Cc1nc2ccccc2s1)=N\O	> 30 µM

Structure (SMILES)	EC50
COCCOc1ccc(C(F)(F)F)cc1NC(=O)COC(=O)c1cc[n+]([O-])cc1	> 30 µM
CC1(C)CC(=O)C2=C(C1)Nc1ccccc1NC2c1ccc(F)cc1 (stereo not drawn)	> 30 µM
CCNC(=S)Nc1ccc2cn[nH]c2c1	> 30 µM
COc1cccc2cc(C(=O)OC(C)C(=O)c3ccc(C)cc3)c(=O)oc12 (stereo not drawn)	> 30 µM
CN(Cc1c(C(=O)N/N=C/c2ccccc2F)nnn1-c1nonc1N)c1ccccc1	> 30 µM
CCCCC(CC)C(=O)Nc1ncc([N+](=O)[O-])s1 (stereo not drawn)	> 30 µM
Cc1ccnc(NC(=O)c2ccc([N+](=O)[O-])o2)c1	> 30 µM
CCCc1cc(O)c2c(C)cc(=O)oc2c1	> 30 µM
CS(=O)(=O)N(CCc1ccccc1)CC(=O)N1CCN(c2ccccc2F)CC1	> 30 µM
O=c1c2[nH]c3ccccc3c2ncn1C1CCCCC1	> 30 µM
CC1(C)CC(=O)C=C(Nc2ccc3c(c2)OCCO3)C1	> 30 µM
COC(=O)c1nnn(-c2nonc2N)c1CSc1ccc(Cl)cc1	> 30 µM
O=C(c1cccs1)c1coc2ccc(O)c(CN(CCO)CCO)c12	> 30 µM
COc1ccc(-c2nn(-c3ccccc3)cc2/C=N/N2C(=O)CSC2=S)cc1	> 30 µM
Cc1ccccc1-c1nnc(SCc2ccc(F)cc2)o1	> 30 µM
COc1cc(/C=C2/SC(=Nc3ccc(O)cc3)NC2=O)ccc1O	> 30 µM
O=c1c(O[C@@H]2O[C@H](CO)[C@@H](O)[C@H](O)[C@H]2O)c(-c2ccc(O)c(O)c2)oc2cc(O)cc(O)c12	> 30 µM
CCCCn1nc(NC(=O)CCC)c2cc3cc(OC)ccc3nc21	> 30 µM
COc1cc(SC)ccc1C(=O)OCC(=O)NCCNC(=O)COC(=O)c1ccc(SC)cc1OC	> 30 µM
Cc1ccc(S(=O)(=O)NCC2COc3ccccc3O2)cc1 (stereo not drawn)	> 30 µM
COCc1c(C(=O)Nc2ccc(Cl)cc2F)oc2ccccc12	> 30 µM
CS(=O)(=O)N(Cc1ccccc1)c1ccc(C(=O)Nc2ccccc2Sc2ccccc2)cc1	> 30 µM
Clc1ccc(-c2nnc(-c3ccccc3)c(N3CCSCC3)n2)cc1	> 30 µM
O=C(Nc1ccccc1)Nc1ccncc1	> 30 µM

Structure (SMILES)	EC50
CN(C)S(=O)(=O)c1cc(NC(=O)COC(=O)Cc2ccc(Br)cc2)ccc1Cl	> 30 µM
CCSc1nc2sc3c(c2c(=O)n1-c1ccccc1)CCN(C)C3	> 30 µM
O=C(CS(=O)(=O)c1ccccc1)Nc1ncc([N+](=O)[O-])s1	> 30 µM
O=C(CCSc1nnc(-c2ccncc2)o1)Nc1ccc(F)cc1	> 30 µM
COc1cc(C2OCC3C(c4cc(OC)c(OC)c(OC)c4)OCC23)cc(OC)c1OC (stereo not drawn)	> 30 µM
CC1=C(C(=O)Nc2ccccc2F)C(c2cccs2)C2=C(CCCC2=O)N1 (stereo not drawn)	> 30 µM
O=C(/C=C/c1ccc2ccccc2c1)c1ccoc1	> 30 µM
CC1CCN(Cc2c(C(=O)N/N=C/c3ccccc3O)nnn2-c2nonc2N)CC1	> 30 µM
Cc1ccc(C(=O)O/N=C\c2ccc(N3CCCCC3)c([N+](=O)[O-])c2)cc1	> 30 µM
COc1ccc(-c2nn(-c3ccccc3)cc2/C=C(\C#N)S(=O)(=O)c2ccccc2)cc1OC	> 30 µM
Cn1c(=S)n(CCC(=O)O)c2ccccc21	> 30 µM
CCn1c(SCC(=O)Nc2nccs2)nnc1C1CC1	> 30 µM
COc1ccc(C(=O)OCCc2ccc(O)cc2)cc1	> 30 µM
CCn1c(SCC(=O)Nc2ccc(Cl)cc2)nnc1C1CC1	> 30 µM
COc1cccc2cc(C(=O)CS(=O)(=O)c3ccc(C)cc3)c(=O)oc12	> 30 µM
CCOC(=O)c1nnn(-c2nonc2N)c1CSc1ccc(C)cc1	> 30 µM
CCOC(=O)/C(C#N)=C/c1cn(CCC(=O)O)nc1-c1ccccc1	> 30 µM
CCOC(=O)c1nnn(-c2nonc2N)c1CN(CC)CC	> 30 µM
Cc1ccc2c(C)c(C(=O)Nc3nnc(C)s3)oc2c1	> 30 µM
Cc1cc(NC(=O)/C=C/c2cccc(F)c2)n(-c2nc3ccccc3[nH]2)n1	> 30 µM
COc1cccc(C(=O)Nc2ccc(C(=O)NCC(C)C)cc2)c1	> 30 µM
